Assay results taken from PubChem BioAssay AID1159580 (chemical genetic matrix, 2015).
About 2,000 (36%) of roughly 5,500 compounds were called active. Another 18% or so got no clear call; they are omitted. Rule as the data show it: active = normalized growth mostly below about 0.91 (no sharp cut-off); inconclusive = no clear call, values can overlap the other calls; inactive = mostly above about 0.92. The list shows a part of the results.

Assay: chemical genetic growth profiling, strain panel (AID 1159580);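 also: tested at 20 µM; growth read once vehicle control cultures reached saturation at 30 °C; 1 = growth at the plate median or of vehicle wells; lower values mean less growth of the strain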
Settings: growth OD

Measured: normalized growth

COc1ccc2c(c1)O[C@H]1c3ccc(OC)cc3OC[C@@H]21
inactive: S. cerevisiae deletion strains, locus YJR075W, strain HOC1, active compounds read low 0.969 | S. cerevisiae deletion strains, locus YKL068W, active compounds read low 0.99 | S. cerevisiae deletion strains, locus YKL085W, strain MDH1 (second series), active compounds read low 0.98 | S. cerevisiae deletion strains, locus YKL085W, strain MDH1, active compounds read low 0.98 | S. cerevisiae deletion strains, locus YKL160W, strain elf1, active compounds read low 1.03 | S. cerevisiae deletion strains, locus YKL190W, strain CNB1, active compounds read low 1.01 | S. cerevisiae deletion strains, locus YKR001C, strain vps1, active compounds read low 0.936 | S. cerevisiae deletion strains, locus YKR026C, strain gcn3, active compounds read low 1.02 | S. cerevisiae deletion strains, locus YKR091W, strain srl3, active compounds read low 1.03 | S. cerevisiae deletion strains, locus YLL001W, strain dnm1, active compounds read low 1.02 | S. cerevisiae deletion strains, locus YLL026W, active compounds read low 1.03 | S. cerevisiae deletion strains, locus YLL041C, strain sdh2, active compounds read low 1.03 | S. cerevisiae deletion strains, locus YLR027C, strain aat2, active compounds read low 1.01 | S. cerevisiae deletion strains, locus YLR039C, strain RIC1, active compounds read low 0.767 | S. cerevisiae deletion strains, locus YLR058C, strain SHM2, active compounds read low 0.957 | S. cerevisiae deletion strains, locus YLR102C, strain apc9, active compounds read low 0.949 | S. cerevisiae deletion strains, locus YLR113W, strain HOG1, active compounds read low 1.02 | S. cerevisiae deletion strains, locus YLR221C, strain rsa3, active compounds read low 1.02 | S. cerevisiae deletion strains, locus YLR258W, strain gsy2, active compounds read low 1.03 | S. cerevisiae deletion strains, locus YLR262C, strain YPT6 (second series), active compounds read low 1 | S. cerevisiae deletion strains, locus YLR262C, strain YPT6, active compounds read low 0.744 | S. cerevisiae deletion strains, locus YLR268W, strain sec22, active compounds read low 0.9 | S. cerevisiae deletion strains, locus YLR320W, strain mms22, active compounds read low 1.02 | S. cerevisiae deletion strains, locus YLR330W, strain CHS5, active compounds read low 0.975 | S. cerevisiae deletion strains, locus YLR342W, strain FKS1, active compounds read low 1.02 | S. cerevisiae deletion strains, locus YLR357W, strain rsc2, active compounds read low 0.99 | S. cerevisiae deletion strains, locus YLR370C, strain arc18, active compounds read low 1.03 | S. cerevisiae deletion strains, locus YLR371W, strain rom2, active compounds read low 0.972 | S. cerevisiae deletion strains, locus YLR384C, strain iki3, active compounds read low 1.03 | S. cerevisiae deletion strains, locus YML016C, strain PPZ1, active compounds read low 0.985 | S. cerevisiae deletion strains, locus YML120C, strain ndi1, active compounds read low 1.02 | S. cerevisiae deletion strains, locus YML124C, strain tub3, active compounds read low 0.95 | S. cerevisiae deletion strains, locus YMR058W, strain fet3, active compounds read low 1.02 | S. cerevisiae deletion strains, locus YMR078C, strain ctf18, active compounds read low 0.915 | S. cerevisiae deletion strains, locus YMR125W, strain sto1, active compounds read low 1.02 | S. cerevisiae deletion strains, locus YMR129W, active compounds read low 1.03 | S. cerevisiae deletion strains, locus YMR205C, strain PFK2, active compounds read low 1.04 | S. cerevisiae deletion strains, locus YMR223W, strain ubp8, active compounds read low 0.92 | S. cerevisiae deletion strains, locus YMR231W, strain pep5, active compounds read low 1.03 | S. cerevisiae deletion strains, locus YMR307W, strain GAS1, active compounds read low 0.927 | S. cerevisiae deletion strains, locus YNL067W, strain RPL9B, active compounds read low 0.989 | S. cerevisiae deletion strains, locus YNL071W, strain lat1, active compounds read low 1.01 | S. cerevisiae deletion strains, locus YNL153C, strain GIM3, active compounds read low 0.953 | S. cerevisiae deletion strains, locus YNL183C, strain NPR1, active compounds read low 0.946 | S. cerevisiae deletion strains, locus YNL209W, strain ssb2, active compounds read low 1.01 | S. cerevisiae deletion strains, locus YNL233W, strain BNI4, active compounds read low 0.953 | S. cerevisiae deletion strains, locus YNL248C, strain rpa49, active compounds read low 1.02 | S. cerevisiae deletion strains, locus YNL250W, strain rad50, active compounds read low 0.993 | S. cerevisiae deletion strains, locus YNL271C, strain bni1, active compounds read low 0.944 | S. cerevisiae deletion strains, locus YNL322C, strain KRE1 (second series), active compounds read low 1.04 | S. cerevisiae deletion strains, locus YNR049C, strain mso1, active compounds read low 1.02 | S. cerevisiae deletion strains, locus YNR052C, strain pop2, active compounds read low 0.963 | S. cerevisiae deletion strains, locus YOL012C, strain htz1 1.39 | S. cerevisiae deletion strains, locus YOR001W, strain rrp6, active compounds read low 1.02 | S. cerevisiae deletion strains, locus YOR061W, strain CKA2, active compounds read low 0.997 | S. cerevisiae deletion strains, locus YOR069W, strain VPS5, active compounds read low 0.982 | S. cerevisiae deletion strains, locus YOR070C, strain gyp1, active compounds read low 1.01 | S. cerevisiae deletion strains, locus YOR080W, strain dia2, active compounds read low 1.02 | S. cerevisiae deletion strains, locus YOR083W, strain WHI5, active compounds read low 1.03 | S. cerevisiae deletion strains, locus YOR106W, strain vam3, active compounds read low 1.03 | S. cerevisiae deletion strains, locus YOR136W, strain idh2, active compounds read low 0.953 | S. cerevisiae deletion strains, locus YOR144C, strain elg1, active compounds read low 0.951 | S. cerevisiae deletion strains, locus YOR231W, strain MKK1, active compounds read low 0.979 | S. cerevisiae deletion strains, locus YOR265W, strain rbl2, active compounds read low 1.03 | S. cerevisiae deletion strains, locus YOR270C, strain vph1, active compounds read low 1.01 | S. cerevisiae deletion strains, locus YOR290C, strain snf2, active compounds read low 1.04 | S. cerevisiae deletion strains, locus YOR316C, strain cot1, active compounds read low 0.962 | S. cerevisiae deletion strains, locus YPL051W, strain arl3, active compounds read low 1.03 | S. cerevisiae deletion strains, locus YPL078C, strain atp4, active compounds read low 1.04 | S. cerevisiae deletion strains, locus YPL106C, strain sse1, active compounds read low 1.03 | S. cerevisiae deletion strains, locus YPL240C, strain hsp82, active compounds read low 1.02 | S. cerevisiae deletion strains, locus YPL241C, strain CIN2, active compounds read low 0.982 | S. cerevisiae deletion strains, locus YPL256C, strain CLN2, active compounds read low 0.939 | S. cerevisiae deletion strains, locus YPR119W, strain clb2, active compounds read low 0.939 | S. cerevisiae deletion strains, locus YPR141C, strain kar3, active compounds read low 0.975 | S. cerevisiae strains, strain wild type, active compounds read low 1.01
active: S. cerevisiae deletion strains, locus YKL009W, strain mrt4, active compounds read low 0.837 | S. cerevisiae deletion strains, locus YLR418C, strain cdc73, active compounds read low 0.691 | S. cerevisiae deletion strains, locus YML032C, strain rad52, active compounds read low 0.873 | S. cerevisiae deletion strains, locus YNL298W, strain CLA4, active compounds read low 0.908 | S. cerevisiae deletion strains, locus YNL307C, strain MCK1, active compounds read low 0.475 | S. cerevisiae deletion strains, locus YOL147C, strain pex11, active compounds read low 0.886 | S. cerevisiae deletion strains, locus YOR184W, strain ser1, active compounds read low 0.685 | S. cerevisiae deletion strains, locus YPR163C, strain tif3, active compounds read low 0.677 | S. cerevisiae deletion strains, locus YPR167C, strain met16, active compounds read low 0.907 | S. cerevisiae deletion strains, strain wtn01, active compounds read low 0.886
